The source of these data is article PMC9911399, “Two distinct binding modes provide the RNA-binding protein RbFox with extraordinary sequence specificity”.

T1: RBFOX1 RRM (Homo sapiens, UniProt Q9NWB1 109-208)
T1 sequence: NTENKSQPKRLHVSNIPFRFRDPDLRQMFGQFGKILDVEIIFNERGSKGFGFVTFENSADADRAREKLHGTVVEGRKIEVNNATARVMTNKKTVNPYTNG

B1: CUUGGGA (DNA:RNA)
RNA: GGGAGACCGGAAUUCAGAUUGUCCCUUGGGAUUAAAUCCCGUCGUAGCCACCA
DNA 1: CAATCTGAATTCCGGTCTCCC
DNA 2: TGGTGGCTACGACGGGATT
B2: UUGCUUG (DNA:RNA)
RNA: B1 RNA with C25U, U27G, G28C, G29U, G30U, A31G
DNA 1: CAATCTGAATTCCGGTCTCCC
DNA 2: TGGTGGCTACGACGGGATT
B3: UUGUUGC (DNA:RNA)
RNA: B1 RNA with C25U, U27G, G28U, G29U, A31C
DNA 1: CAATCTGAATTCCGGTCTCCC
DNA 2: TGGTGGCTACGACGGGATT
B4: UUGCUAG (DNA:RNA)
RNA: B1 RNA with C25U, U27G, G28C, G29U, G30A, A31G
DNA 1: CAATCTGAATTCCGGTCTCCC
DNA 2: TGGTGGCTACGACGGGATT
B5: CUGCUGC (DNA:RNA)
RNA: B1 RNA with U27G, G28C, G29U, A31C
DNA 1: CAATCTGAATTCCGGTCTCCC
DNA 2: TGGTGGCTACGACGGGATT
B6: UUGUUAG (DNA:RNA)
RNA: B1 RNA with C25U, U27G, G28U, G29U, G30A, A31G
DNA 1: CAATCTGAATTCCGGTCTCCC
DNA 2: TGGTGGCTACGACGGGATT
B7: CCCCUGC (DNA:RNA)
RNA: B1 RNA with U26C, U27C, G28C, G29U, A31C
DNA 1: CAATCTGAATTCCGGTCTCCC
DNA 2: TGGTGGCTACGACGGGATT
B8: UGCUGCU (DNA:RNA)
RNA: B1 RNA with C25U, U26G, U27C, G28U, G30C, A31U
DNA 1: CAATCTGAATTCCGGTCTCCC
DNA 2: TGGTGGCTACGACGGGATT
B9: UGCUUUU (DNA:RNA)
RNA: GGGAGACCGGAAUUCAGAUUGUCCUGCUUUUUUAAAUCCCGUCGUAGCCACCA
DNA 1: CAATCTGAATTCCGGTCTCCC
DNA 2: TGGTGGCTACGACGGGATT
B10: UGCUUUG (DNA:RNA)
RNA: B9 RNA with U31G
DNA 1: CAATCTGAATTCCGGTCTCCC
DNA 2: TGGTGGCTACGACGGGATT
B11: CUGCUUG (DNA:RNA)
RNA: B1 RNA with U27G, G28C, G29U, G30U, A31G
DNA 1: CAATCTGAATTCCGGTCTCCC
DNA 2: TGGTGGCTACGACGGGATT
B12: UCCUUGC (DNA:RNA)
RNA: B9 RNA with G26C, U30G, U31C
DNA 1: CAATCTGAATTCCGGTCTCCC
DNA 2: TGGTGGCTACGACGGGATT
B13: GUGCUAG (DNA:RNA)
RNA: B1 RNA with C25G, U27G, G28C, G29U, G30A, A31G
DNA 1: CAATCTGAATTCCGGTCTCCC
DNA 2: TGGTGGCTACGACGGGATT
B14: GACGAUG (DNA:RNA)
RNA: B9 RNA with U25G, G26A, U28G, U29A, U31G
DNA 1: CAATCTGAATTCCGGTCTCCC
DNA 2: TGGTGGCTACGACGGGATT
B15: AAAUAUU (DNA:RNA)
RNA: B9 RNA with U25A, G26A, C27A, U29A
DNA 1: CAATCTGAATTCCGGTCTCCC
DNA 2: TGGTGGCTACGACGGGATT
B16: CUUGAAA (DNA:RNA)
RNA: B1 RNA with G29A, G30A
DNA 1: CAATCTGAATTCCGGTCTCCC
DNA 2: TGGTGGCTACGACGGGATT
B17: CGUUCGG (DNA:RNA)
RNA: B1 RNA with U26G, G28U, G29C, A31G
DNA 1: CAATCTGAATTCCGGTCTCCC
DNA 2: TGGTGGCTACGACGGGATT
B18: UGCUUAU (DNA:RNA)
RNA: B9 RNA with U30A
DNA 1: CAATCTGAATTCCGGTCTCCC
DNA 2: TGGTGGCTACGACGGGATT
B19: UGAUUGG (DNA:RNA)
RNA: B9 RNA with C27A, U30G, U31G
DNA 1: CAATCTGAATTCCGGTCTCCC
DNA 2: TGGTGGCTACGACGGGATT
B20: GUGCUUG (DNA:RNA)
RNA: B9 RNA with U25G, G26U, C27G, U28C, U31G
DNA 1: CAATCTGAATTCCGGTCTCCC
DNA 2: TGGTGGCTACGACGGGATT
B21: GUCGUGC (DNA:RNA)
RNA: B1 RNA with C25G, U27C, G29U, A31C
DNA 1: CAATCTGAATTCCGGTCTCCC
DNA 2: TGGTGGCTACGACGGGATT
B22: UUGCCCG (DNA:RNA)
RNA: B1 RNA with C25U, U27G, G28C, G29C, G30C, A31G
DNA 1: CAATCTGAATTCCGGTCTCCC
DNA 2: TGGTGGCTACGACGGGATT
B23: UGCUUGG (DNA:RNA)
RNA: B9 RNA with U30G, U31G
DNA 1: CAATCTGAATTCCGGTCTCCC
DNA 2: TGGTGGCTACGACGGGATT
B24: UCCUGCU (DNA:RNA)
RNA: B9 RNA with G26C, U29G, U30C
DNA 1: CAATCTGAATTCCGGTCTCCC
DNA 2: TGGTGGCTACGACGGGATT
B25: UUGCUCG (DNA:RNA)
RNA: B9 RNA with G26U, C27G, U28C, U30C, U31G
DNA 1: CAATCTGAATTCCGGTCTCCC
DNA 2: TGGTGGCTACGACGGGATT
B26: UUGCUCC (DNA:RNA)
RNA: B9 RNA with G26U, C27G, U28C, U30C, U31C
DNA 1: CAATCTGAATTCCGGTCTCCC
DNA 2: TGGTGGCTACGACGGGATT
B27: UCCGUGC (DNA:RNA)
RNA: B9 RNA with G26C, U28G, U30G, U31C
DNA 1: CAATCTGAATTCCGGTCTCCC
DNA 2: TGGTGGCTACGACGGGATT
B28: UGCUUGU (DNA:RNA)
RNA: B9 RNA with U30G
DNA 1: CAATCTGAATTCCGGTCTCCC
DNA 2: TGGTGGCTACGACGGGATT
B29: UUGGUGC (DNA:RNA)
RNA: B1 RNA with C25U, U27G, G29U, A31C
DNA 1: CAATCTGAATTCCGGTCTCCC
DNA 2: TGGTGGCTACGACGGGATT
B30: UUUCUUU (DNA:RNA)
RNA: B9 RNA with G26U, C27U, U28C
DNA 1: CAATCTGAATTCCGGTCTCCC
DNA 2: TGGTGGCTACGACGGGATT
B31: UUGUCUG (DNA:RNA)
RNA: B9 RNA with G26U, C27G, U29C, U31G
DNA 1: CAATCTGAATTCCGGTCTCCC
DNA 2: TGGTGGCTACGACGGGATT

Substitutions are numbered along the chain they refer to; changes in the protein carry UniProt numbers. The full ranking holds about 16,000 sequences; the median of “ka relative to ugcaugu” is about 0.0091, and the highest 2% start at about 0.032. What follows is part of a selection rich in the highest values, with near analogues and random picks from the rest.

For the assay, the target named is T1, RBFOX1 RRM. The experiment in a line: EMSA; HiTS-Eq, 1 nM pool, 10 min; buffer printed only for the single-RNA assays: 10 mM Tris pH 7.5, 150 mM NaCl, 3.4 mM EDTA, 0.001% NP-40, 30 C. The conditions noted are these: tags: His6 N-terminal (pET28a); label: 5' 32P. An outline of the steps:
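These values rest on relative association constants, computed from read-count changes of each RNA species versus the control reaction and normalised to the cognate motif. Reads came from free RNA recovered by 8% native PAGE after purified RbFox RRM (wild type or mutant) at increasing concentrations was equilibrated for 10 min in 50 µL with 1 nM of a 5′-radiolabelled pool with 7 randomized nucleotides and DNA-annealed flanks.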
(Mobility shift assays separate free from complexed probe on a gel.)
As for B1, the binding signal is 0.00252 KA relative to UGCAUGU. With B2 the figure was 0.0749 KA relative to UGCAUGU; with B3, 0.0249 KA relative to UGCAUGU.

With B4, the binding signal is 0.0399 KA relative to UGCAUGU. The result for B5 reads 0.0217 KA relative to UGCAUGU. The result for B6 reads 0.0257 KA relative to UGCAUGU.

On to B7, for which the binding signal is 0.00603 KA relative to UGCAUGU. With B8 the figure was 0.0249 KA relative to UGCAUGU.

Regarding B9, the binding signal was 0.0211 KA relative to UGCAUGU. The result for B10 reads 0.0377 KA relative to UGCAUGU. The result for B11 reads 0.0459 KA relative to UGCAUGU. With B12 the figure was 0.0155 KA relative to UGCAUGU. As to B13, the binding signal is 0.0307 KA relative to UGCAUGU.

Take B14: the binding signal was 0.0266 KA relative to UGCAUGU.

Turning to B15, the binding signal is 0.00092 KA relative to UGCAUGU. For B16, the binding signal is 0.00785 KA relative to UGCAUGU.

With B17, the binding signal is 0.0132 KA relative to UGCAUGU.

As to B18, the binding signal was 0.0138 KA relative to UGCAUGU. With B19 the figure was 0.0223 KA relative to UGCAUGU. With B20, the binding signal is 0.053 KA relative to UGCAUGU. Turning to B21, the binding signal is 0.0206 KA relative to UGCAUGU. With B22 the figure was 0.0225 KA relative to UGCAUGU; with B23, 0.0481 KA relative to UGCAUGU.

As for B24, the binding signal is 0.0144 KA relative to UGCAUGU.

As for B25, the binding signal was 0.0477 KA relative to UGCAUGU. The result for B26 reads 0.0158 KA relative to UGCAUGU; that for B27, 0.0168 KA relative to UGCAUGU; that for B28, 0.0532 KA relative to UGCAUGU. In the case of B29, the binding signal is 0.0277 KA relative to UGCAUGU. With B30 the figure was 0.0113 KA relative to UGCAUGU; with B31, 0.0312 KA relative to UGCAUGU.
